Test results reported in the supplement of paper PMC10849652.
Targets with a hit are over-represented here; the source holds about 7,900 in all. About 0.6% of all pairs of compound and target were hits. Values without a mark were called inactive.

Compound: COc1cc2ncnc(Nc3ccc(F)c(Cl)c3)c2cc1OCCCN1CCOCC1 [gefitinib]
Experiment: log2 fold change, soluble protein after heating vs DMSO (PISA); higher = thermal stabilisation; K562 cells, 10 uM, 30 min; active = over 0.2 and 3.5 SD of the protein, either way, in both replicates (recomputed)
Procedure, shortened: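 Aliquots of K562 cells (2×10^6 cells/mL) treated with 10 μM compound for 30 min were heated for 3 min over 48°C-58°C. After pooling and extraction in PBS with 0.5% NP-40 at 4°C, soluble protein from a 21,000xg, 90 min spin was quantified by TMTpro 16plex LC-MS/MS with channel sums equalised. Thermal stability is expressed against control samples, from duplicates, as a log2 fold change.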

Sequence of UniProt Q14320 (Q14320 whole entry, looked up): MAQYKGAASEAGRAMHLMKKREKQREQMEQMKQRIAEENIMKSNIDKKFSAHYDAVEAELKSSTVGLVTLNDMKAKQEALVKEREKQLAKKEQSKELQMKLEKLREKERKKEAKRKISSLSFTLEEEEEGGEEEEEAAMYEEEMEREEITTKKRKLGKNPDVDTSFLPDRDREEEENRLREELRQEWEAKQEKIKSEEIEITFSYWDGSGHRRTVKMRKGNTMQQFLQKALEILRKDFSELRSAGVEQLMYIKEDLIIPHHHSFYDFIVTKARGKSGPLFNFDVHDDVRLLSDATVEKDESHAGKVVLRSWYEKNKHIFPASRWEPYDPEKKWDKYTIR
Sequence of UniProt O15121 (O15121 whole entry, looked up): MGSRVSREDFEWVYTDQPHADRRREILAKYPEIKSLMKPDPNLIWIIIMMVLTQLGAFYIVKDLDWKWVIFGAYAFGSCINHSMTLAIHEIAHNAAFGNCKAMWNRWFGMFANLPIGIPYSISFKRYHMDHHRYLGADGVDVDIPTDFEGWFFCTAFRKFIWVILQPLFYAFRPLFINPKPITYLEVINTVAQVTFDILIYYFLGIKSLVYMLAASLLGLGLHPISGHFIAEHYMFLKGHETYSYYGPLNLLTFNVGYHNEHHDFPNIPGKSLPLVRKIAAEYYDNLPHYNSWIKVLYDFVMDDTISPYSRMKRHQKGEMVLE
Sequence of UniProt Q9HBU6 (Q9HBU6 whole entry, looked up): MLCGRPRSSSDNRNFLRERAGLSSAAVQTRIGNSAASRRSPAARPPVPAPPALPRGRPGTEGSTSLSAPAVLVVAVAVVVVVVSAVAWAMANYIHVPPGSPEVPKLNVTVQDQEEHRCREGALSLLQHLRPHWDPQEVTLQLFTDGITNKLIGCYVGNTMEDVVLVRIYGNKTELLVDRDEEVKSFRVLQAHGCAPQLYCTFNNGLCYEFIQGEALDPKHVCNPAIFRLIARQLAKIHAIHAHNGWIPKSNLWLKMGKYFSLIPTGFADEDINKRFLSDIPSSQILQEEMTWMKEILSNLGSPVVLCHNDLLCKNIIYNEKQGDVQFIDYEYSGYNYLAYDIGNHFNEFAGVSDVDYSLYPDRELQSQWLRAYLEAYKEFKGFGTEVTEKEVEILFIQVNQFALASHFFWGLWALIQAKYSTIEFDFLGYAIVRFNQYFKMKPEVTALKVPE
Sequence of UniProt Q5VYK3 (Q5VYK3 whole entry, looked up): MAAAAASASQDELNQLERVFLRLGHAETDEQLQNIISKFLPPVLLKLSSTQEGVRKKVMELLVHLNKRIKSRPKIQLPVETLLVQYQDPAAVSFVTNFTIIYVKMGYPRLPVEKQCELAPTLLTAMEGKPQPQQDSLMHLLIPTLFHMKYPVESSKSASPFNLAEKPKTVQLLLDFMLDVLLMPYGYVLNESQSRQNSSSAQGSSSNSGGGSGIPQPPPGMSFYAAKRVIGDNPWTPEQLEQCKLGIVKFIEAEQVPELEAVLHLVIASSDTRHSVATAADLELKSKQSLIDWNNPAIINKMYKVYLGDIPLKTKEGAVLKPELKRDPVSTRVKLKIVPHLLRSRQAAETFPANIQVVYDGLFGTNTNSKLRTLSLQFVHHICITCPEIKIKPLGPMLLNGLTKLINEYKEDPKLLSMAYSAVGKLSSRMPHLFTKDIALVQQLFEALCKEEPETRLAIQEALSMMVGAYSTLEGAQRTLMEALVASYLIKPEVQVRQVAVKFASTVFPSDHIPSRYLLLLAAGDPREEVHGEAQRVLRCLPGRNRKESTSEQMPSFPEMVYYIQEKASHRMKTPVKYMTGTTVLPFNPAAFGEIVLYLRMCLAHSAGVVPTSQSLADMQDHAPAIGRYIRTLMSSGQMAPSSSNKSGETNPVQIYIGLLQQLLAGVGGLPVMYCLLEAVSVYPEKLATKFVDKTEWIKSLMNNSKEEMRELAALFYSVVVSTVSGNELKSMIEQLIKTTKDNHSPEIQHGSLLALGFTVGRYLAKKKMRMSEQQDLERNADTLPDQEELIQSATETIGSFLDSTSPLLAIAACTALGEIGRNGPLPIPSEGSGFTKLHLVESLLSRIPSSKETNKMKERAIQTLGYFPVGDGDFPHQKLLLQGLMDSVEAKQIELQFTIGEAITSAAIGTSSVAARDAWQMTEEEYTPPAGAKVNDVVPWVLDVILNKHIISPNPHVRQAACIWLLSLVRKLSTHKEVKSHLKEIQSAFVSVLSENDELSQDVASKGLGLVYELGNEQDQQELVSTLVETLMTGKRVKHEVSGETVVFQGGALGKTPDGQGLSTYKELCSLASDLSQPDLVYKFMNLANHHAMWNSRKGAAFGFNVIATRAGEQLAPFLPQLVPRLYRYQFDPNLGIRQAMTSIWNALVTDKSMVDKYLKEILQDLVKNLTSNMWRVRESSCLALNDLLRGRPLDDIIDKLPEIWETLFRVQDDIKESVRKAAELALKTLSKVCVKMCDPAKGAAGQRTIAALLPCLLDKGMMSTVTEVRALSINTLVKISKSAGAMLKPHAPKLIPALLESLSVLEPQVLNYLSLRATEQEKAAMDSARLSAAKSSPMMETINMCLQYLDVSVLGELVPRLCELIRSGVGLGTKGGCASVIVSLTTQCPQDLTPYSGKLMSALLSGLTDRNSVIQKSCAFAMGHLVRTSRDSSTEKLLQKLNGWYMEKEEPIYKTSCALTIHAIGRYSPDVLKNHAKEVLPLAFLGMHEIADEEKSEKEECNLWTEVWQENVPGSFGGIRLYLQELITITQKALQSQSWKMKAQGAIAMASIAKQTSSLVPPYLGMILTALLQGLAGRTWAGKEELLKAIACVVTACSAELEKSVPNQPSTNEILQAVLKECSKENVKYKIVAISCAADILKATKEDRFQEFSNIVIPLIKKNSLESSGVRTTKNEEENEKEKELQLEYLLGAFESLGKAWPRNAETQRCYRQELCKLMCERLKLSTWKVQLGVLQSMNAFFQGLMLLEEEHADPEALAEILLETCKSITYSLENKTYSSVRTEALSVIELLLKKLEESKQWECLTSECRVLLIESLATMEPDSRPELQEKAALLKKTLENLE
Sequence of UniProt P35222 (P35222 whole entry, looked up): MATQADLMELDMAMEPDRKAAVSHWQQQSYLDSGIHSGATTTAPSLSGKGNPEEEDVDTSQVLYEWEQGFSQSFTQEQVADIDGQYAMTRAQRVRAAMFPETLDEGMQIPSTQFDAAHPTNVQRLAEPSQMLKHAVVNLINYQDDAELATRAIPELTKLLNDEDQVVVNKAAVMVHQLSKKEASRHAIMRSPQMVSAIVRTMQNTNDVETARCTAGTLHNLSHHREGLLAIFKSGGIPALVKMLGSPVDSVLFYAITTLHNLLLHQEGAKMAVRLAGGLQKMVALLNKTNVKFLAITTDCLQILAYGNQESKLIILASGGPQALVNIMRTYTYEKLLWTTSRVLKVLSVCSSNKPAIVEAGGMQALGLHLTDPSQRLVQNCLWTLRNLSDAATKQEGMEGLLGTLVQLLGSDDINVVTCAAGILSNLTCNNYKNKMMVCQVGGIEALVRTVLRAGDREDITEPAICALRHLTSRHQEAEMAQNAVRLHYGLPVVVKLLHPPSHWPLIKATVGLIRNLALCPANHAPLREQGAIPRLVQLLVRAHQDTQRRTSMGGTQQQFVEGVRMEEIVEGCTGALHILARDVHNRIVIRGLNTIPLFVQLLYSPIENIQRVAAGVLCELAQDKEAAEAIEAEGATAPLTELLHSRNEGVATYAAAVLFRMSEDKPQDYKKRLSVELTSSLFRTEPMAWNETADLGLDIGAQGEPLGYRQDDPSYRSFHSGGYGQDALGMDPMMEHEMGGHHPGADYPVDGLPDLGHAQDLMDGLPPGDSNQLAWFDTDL
Sequence of UniProt Q96GQ7 (Q96GQ7 whole entry, looked up): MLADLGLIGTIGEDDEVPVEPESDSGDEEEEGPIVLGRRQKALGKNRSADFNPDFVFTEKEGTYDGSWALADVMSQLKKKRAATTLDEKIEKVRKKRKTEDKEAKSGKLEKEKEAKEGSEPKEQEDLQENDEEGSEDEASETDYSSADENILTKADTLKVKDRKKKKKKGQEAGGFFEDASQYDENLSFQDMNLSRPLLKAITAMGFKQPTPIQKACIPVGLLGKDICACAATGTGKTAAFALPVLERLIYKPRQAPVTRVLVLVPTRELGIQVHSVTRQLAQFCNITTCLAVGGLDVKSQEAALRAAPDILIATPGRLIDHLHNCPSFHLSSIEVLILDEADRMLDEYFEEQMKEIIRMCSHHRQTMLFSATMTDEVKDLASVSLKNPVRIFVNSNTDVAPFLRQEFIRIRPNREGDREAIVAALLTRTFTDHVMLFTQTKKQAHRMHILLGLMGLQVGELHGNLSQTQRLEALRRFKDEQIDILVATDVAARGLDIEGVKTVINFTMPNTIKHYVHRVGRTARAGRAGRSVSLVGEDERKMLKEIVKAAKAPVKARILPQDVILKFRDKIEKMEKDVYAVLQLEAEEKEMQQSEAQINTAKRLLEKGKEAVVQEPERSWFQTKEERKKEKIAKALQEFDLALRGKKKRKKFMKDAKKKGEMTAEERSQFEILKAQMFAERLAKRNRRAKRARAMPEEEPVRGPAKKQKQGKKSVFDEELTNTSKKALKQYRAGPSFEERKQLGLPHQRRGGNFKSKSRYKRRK
Sequence of UniProt Q9NWS6 (Q9NWS6 whole entry, looked up): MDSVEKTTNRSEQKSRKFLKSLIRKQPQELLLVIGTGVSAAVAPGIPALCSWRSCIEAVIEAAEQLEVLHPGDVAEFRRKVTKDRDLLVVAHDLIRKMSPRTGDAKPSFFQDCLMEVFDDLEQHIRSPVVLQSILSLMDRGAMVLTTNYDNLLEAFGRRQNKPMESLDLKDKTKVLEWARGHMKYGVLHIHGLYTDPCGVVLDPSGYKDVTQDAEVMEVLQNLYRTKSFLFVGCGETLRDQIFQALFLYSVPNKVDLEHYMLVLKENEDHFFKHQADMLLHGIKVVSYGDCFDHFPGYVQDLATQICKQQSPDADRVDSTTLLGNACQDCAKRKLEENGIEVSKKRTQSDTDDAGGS
Sequence of UniProt Q6P3W2 (Q6P3W2 whole entry, looked up): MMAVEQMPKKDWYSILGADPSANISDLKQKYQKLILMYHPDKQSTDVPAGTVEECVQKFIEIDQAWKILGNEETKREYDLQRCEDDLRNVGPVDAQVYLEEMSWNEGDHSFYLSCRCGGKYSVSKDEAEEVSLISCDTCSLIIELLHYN

Target | log2 fold change
CTNNB1 (UniProt P35222) | -0.001
DENND10 (UniProt Q8TCE6) | 0.1
EXOC4 (UniProt Q96A65) | 0.002
DEGS1 (UniProt O15121) | -0.002
DDX27 (UniProt Q96GQ7) | 0.044
EDC4 (UniProt Q6P2E9) | -0.004
CTSV (UniProt O60911) | 0.056
CYB561A3 isoform 2 (UniProt Q8NBI2) | -0.06
ERLIN2 (UniProt O94905) | -0.058
DPYSL2 (UniProt Q16555) | -0.041
ELAC1 (UniProt Q9H777) | 0.112
FAM50A (UniProt Q14320) | 0.039
FAM118A (UniProt Q9NWS6) | 0.022
DIP2A (UniProt Q14689) | 0.008
DNAJC24 (UniProt Q6P3W2) | 0.018
DHRS13 (UniProt Q6UX07) | 0.081
ECPAS (UniProt Q5VYK3) | -0.007
DMAC1 (UniProt Q96GE9) | -0.074
ELF1 (UniProt P32519) | 0.01
DNAH10 (UniProt Q8IVF4) | -0.04
DOCK8 (UniProt Q8NF50) | 0.006
ERCC6 (UniProt Q03468) | 0.026
ETNK1 (UniProt Q9HBU6) | -0.02
